From article PMC4336329 (PLoS ONE, 2015) come the findings set out here.

The whole screen tested about 310,000 compounds, of which about 2,200 (0.71%) showed an effect of 50% or more. The effect is printed as a negative number. This excerpt belongs to a sample that is enriched for strong results.

The target of the assay is human ether-à-go-go-related gene (hERG) potassium channel (human, UniProt Q12809). The assay is described as follows: primary screen, population patch clamp on CHO cells stably expressing hERG; higher = less effect of the substance.
Chain of human ether-à-go-go-related gene (hERG) potassium channel (Q12809 whole entry, looked up): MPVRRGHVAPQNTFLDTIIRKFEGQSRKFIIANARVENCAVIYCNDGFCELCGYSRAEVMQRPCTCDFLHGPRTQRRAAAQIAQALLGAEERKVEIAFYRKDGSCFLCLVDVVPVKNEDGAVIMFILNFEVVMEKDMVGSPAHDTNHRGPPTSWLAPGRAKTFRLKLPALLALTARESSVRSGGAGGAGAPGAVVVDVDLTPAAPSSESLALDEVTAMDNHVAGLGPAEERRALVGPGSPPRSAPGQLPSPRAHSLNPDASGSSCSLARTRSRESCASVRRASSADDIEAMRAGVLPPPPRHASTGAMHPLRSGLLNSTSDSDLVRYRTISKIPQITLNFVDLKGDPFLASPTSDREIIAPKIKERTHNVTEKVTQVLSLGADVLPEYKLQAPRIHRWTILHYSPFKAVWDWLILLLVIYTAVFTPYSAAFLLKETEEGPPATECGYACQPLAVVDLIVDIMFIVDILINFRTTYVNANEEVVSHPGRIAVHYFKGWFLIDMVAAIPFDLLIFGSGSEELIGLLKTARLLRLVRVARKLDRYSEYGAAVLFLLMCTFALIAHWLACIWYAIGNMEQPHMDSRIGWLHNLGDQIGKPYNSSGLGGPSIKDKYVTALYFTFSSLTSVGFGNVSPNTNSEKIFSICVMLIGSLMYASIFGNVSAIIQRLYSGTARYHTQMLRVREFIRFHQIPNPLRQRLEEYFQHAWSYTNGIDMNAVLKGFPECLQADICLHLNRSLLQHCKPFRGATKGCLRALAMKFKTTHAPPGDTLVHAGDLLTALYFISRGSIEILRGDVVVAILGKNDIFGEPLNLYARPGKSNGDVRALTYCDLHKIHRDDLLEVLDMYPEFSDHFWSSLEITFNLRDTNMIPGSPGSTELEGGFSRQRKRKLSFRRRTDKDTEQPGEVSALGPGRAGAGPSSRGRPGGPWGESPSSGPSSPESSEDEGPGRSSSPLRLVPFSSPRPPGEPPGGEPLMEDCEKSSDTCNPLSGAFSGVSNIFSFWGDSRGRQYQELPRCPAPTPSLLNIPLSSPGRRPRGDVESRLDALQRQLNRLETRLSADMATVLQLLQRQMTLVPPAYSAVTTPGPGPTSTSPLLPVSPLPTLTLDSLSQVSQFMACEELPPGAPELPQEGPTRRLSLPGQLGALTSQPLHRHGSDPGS
For `Cc1ccccc1N1CCN(CCCOc2ccc3c(C)cc(=O)oc3c2)CC1`, the “hERG current change (%, negative = inhibition) at 1uM” value is listed as -56.2%.

Consider `Br.CC(C)(C)C(=O)CN1C2=NCCN2c2ccccc21`, for which the “hERG current change (%, negative = inhibition) at 1uM” value turned out to be 2.72%.

Turning to `CC1CN(C)C(C)C/C1=N\Oc1ccc([N+](=O)[O-])cc1.Cl` (stereo not shown), the “hERG current change (%, negative = inhibition) at 1uM” value is -84.5%.

Consider `CCOC(=O)c1cnc2ccc(OC)cc2c1NCc1ccccc1`, for which the “hERG current change (%, negative = inhibition) at 1uM” value was determined as -33.4%.

With `CCCCNC(=O)C1CCC(CNS(=O)(=O)c2c(C)cc(C)cc2C)CC1` (stereo not shown), the “hERG current change (%, negative = inhibition) at 1uM” value was -13.4%.

On to `Cc1cccn2c(=O)c3cc(C(=O)NCCc4ccccc4)c(=N)n(Cc4ccco4)c3nc12`, for which the “hERG current change (%, negative = inhibition) at 1uM” value is recorded as -35.5%.

`COc1ccc(CNS(=O)(=O)c2ccc3c(c2)CCN3C(=O)C2CC2)cc1`: the “hERG current change (%, negative = inhibition) at 1uM” value was determined as 5.86%.

For the compound `CN(C(=O)c1cccs1)c1ccc(OCC(=O)N2CCC(C(N)=O)CC2)cc1`, the “hERG current change (%, negative = inhibition) at 1uM” value is 25.6%.

In the case of `COc1ccc(CC2(CO)CCN(Cc3cccnc3)CC2)cc1`, the “hERG current change (%, negative = inhibition) at 1uM” value turned out to be 1.4%.

For `CC(=O)N1CCN(CC(=O)Nc2cc([N+](=O)[O-])ccc2Cl)CC1`, the “hERG current change (%, negative = inhibition) at 1uM” value was 1.54%.

With `CN1CCN(c2ccc(NC(=O)c3cc4ccccc4o3)cc2)CC1`, the “hERG current change (%, negative = inhibition) at 1uM” value was -14.8%.

As for `COc1cccc(-n2c(SCC(=O)Nc3nccs3)nnc2-c2ccoc2C)c1`, the “hERG current change (%, negative = inhibition) at 1uM” value is -84.6%.

Consider `COc1cccc(-c2cc(CC3(O)CCN(CCCc4ccccc4)CC3)on2)c1`, for which the “hERG current change (%, negative = inhibition) at 1uM” value worked out at -39.3%.

For `Cc1ccc(OCCCCN2CCC(C)CC2)cc1.O=C(O)C(=O)O`, the “hERG current change (%, negative = inhibition) at 1uM” value was -0.565%.

For the compound `CCOCCCNc1nc(C(F)(F)F)nc2c1nnn2Cc1ccccc1Cl`, the “hERG current change (%, negative = inhibition) at 1uM” value is listed as 15.9%.

For the compound `COc1ccc(C(=O)NC(=O)NC2(C(Cl)(Cl)Cl)OCCO2)cc1`, the “hERG current change (%, negative = inhibition) at 1uM” value is recorded as 8.1%.

For `CCc1cc2c(=O)c(-c3nc4ccccc4n3C)c(CCCC(=O)O)oc2cc1OC(=O)C(C)(C)C`, the “hERG current change (%, negative = inhibition) at 1uM” value was 14.8%.

Turning to `Cc1ccc(Cn2nnc3c(=O)[nH]c(C4CCCN(C(=O)Nc5ccc(F)cc5F)C4)nc32)cc1` (stereo not shown), the “hERG current change (%, negative = inhibition) at 1uM” value is given as 13.8%.

As for `C/C(=N\NC(=O)c1ccccc1[N+](=O)[O-])c1ccc(Br)s1`, the “hERG current change (%, negative = inhibition) at 1uM” value worked out at 14.7%.

Regarding `CC12CN3CC(C)(CN(C1)C3c1ccccc1)C2O` (stereo not shown), the “hERG current change (%, negative = inhibition) at 1uM” value is 9.98%.

Take `CCCSc1nc2c(c(=O)[nH]c(=O)n2C)n1Cc1ccccc1`: the “hERG current change (%, negative = inhibition) at 1uM” value stood at 2.13%.

Take `Cc1ccc(S(=O)(=O)N2CCCCC2)cc1C(=O)N(CCc1ccccc1)Cc1ccccc1`: the “hERG current change (%, negative = inhibition) at 1uM” value is on record as 12.2%.

Consider `CCOC(=O)c1cnc2c(C(=O)OC)cccc2c1NCc1ccco1`, for which the “hERG current change (%, negative = inhibition) at 1uM” value is -71.4%.

On to `O=C(NCc1ccco1)C(NS(=O)(=O)c1cccc2nsnc12)c1ccccc1` (stereo not shown), for which the “hERG current change (%, negative = inhibition) at 1uM” value is recorded as 7.81%.

In the case of `COCCn1c(=N)c(C(=O)NCc2ccco2)cc2c(=O)n3cc(C)ccc3nc21`, the “hERG current change (%, negative = inhibition) at 1uM” value is -92%.

`O=C(NCc1ccc2c(c1)OCO2)c1ccc(S(=O)(=O)C(F)F)cc1`: the “hERG current change (%, negative = inhibition) at 1uM” value amounted to -0.408%.

For the compound `COC(=O)c1cc(OC)c(OC)cc1NC(=O)C(C)c1ccc([N+](=O)[O-])cc1` (stereo not shown), the “hERG current change (%, negative = inhibition) at 1uM” value is recorded as 8.84%.

Take `C(=C\c1ccccc1)/CSc1nnc(-c2cccnc2)n1Cc1ccco1`: the “hERG current change (%, negative = inhibition) at 1uM” value is -51.9%.

Turning to `COc1ccc(-n2ccnc(SCC(=O)NC3CCCC3)c2=O)cc1`, the “hERG current change (%, negative = inhibition) at 1uM” value is given as -4.46%.

With `CCOc1ccc(CN2CCN(C(=O)c3ccccc3)CC2)cc1`, the “hERG current change (%, negative = inhibition) at 1uM” value turned out to be -1.03%.

For `CN1C(=O)CSc2ccc(NC(=O)Nc3ccccn3)cc21`, the “hERG current change (%, negative = inhibition) at 1uM” value worked out at 8.01%.

Consider `Cc1cccnc1-n1c(C)nc2ccccc2c1=O`, for which the “hERG current change (%, negative = inhibition) at 1uM” value is recorded as 7.55%.

Consider `CC1(C)CC(NC(=O)Cc2ccc(Cl)cc2)CC(C)(C)N1`, for which the “hERG current change (%, negative = inhibition) at 1uM” value worked out at 16.7%.

As for `Cc1ccccc1CN1CCN(CC(=O)NCCCN2CCN(c3ccc(F)cc3)CC2)C1=O`, the “hERG current change (%, negative = inhibition) at 1uM” value is listed as -52%.

For `COc1ccc2[nH]cc(C(O)CN3CCC(C(N)=O)CC3)c2c1` (stereo not shown), the “hERG current change (%, negative = inhibition) at 1uM” value was found to be 11.1%.

With `CCc1ccc(CNC(=O)CCCC(=O)n2nc(C)c3ccccc32)cc1`, the “hERG current change (%, negative = inhibition) at 1uM” value turned out to be 16.1%.

As for `Cc1c(N(C)C)nc2ccccc2c1N.O=C(O)C(=O)O`, the “hERG current change (%, negative = inhibition) at 1uM” value turned out to be -8.8%.

For `CCOC(=O)N1CCN(C(=O)c2sc3nc(-c4ccc(F)cc4)cn3c2C)CC1`, the “hERG current change (%, negative = inhibition) at 1uM” value is -22.3%.

As for `CC(=O)NCCOc1ccc(C(=O)O)cc1`, the “hERG current change (%, negative = inhibition) at 1uM” value came out at 6.2%.

Regarding `O=C1CCN(C(=O)Cc2ccccc2[N+](=O)[O-])CC1`, the “hERG current change (%, negative = inhibition) at 1uM” value is on record as 14.3%.

For `CCCn1c(=N)n(CC(O)COc2ccc(C)cc2)c2ccccc21.Cl` (stereo not shown), the “hERG current change (%, negative = inhibition) at 1uM” value is reported as -68%.

On to `Cc1nn(CC(=O)OCC(=O)Nc2ccccc2[N+](=O)[O-])c(C)c1[N+](=O)[O-]`, for which the “hERG current change (%, negative = inhibition) at 1uM” value was 7.87%.

Consider `O=C(Cc1ccc([N+](=O)[O-])cc1)Nc1ccc2c(c1)CCC2`, for which the “hERG current change (%, negative = inhibition) at 1uM” value amounted to 10.4%.
